# Bioassay records as filed in PubChem.
# Sampled rows, rich in hits. Any-hit rate of the full collection: about 0.9%.
# TR SRC2 fluor cs: Total Fluorescence Counterscreen for Inhibitors of the Interaction of Thyroid Hormone Receptor and Steroid Receptor Coregulator 2; Potency, µM (series often up to 106 µM), without a hit: at the top dose fluorescence change, negative = quenching; TRb/SRC2 Texas Red total fluorescence interference; 0.29% of 280,000 active; active = well fitted curve in either direction with a large enough effect; inconclusive = small, poorly fitted or top-dose-only effect
#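 Flags fluorescent or light-absorbing compounds by total fluorescence, S + 2P, at 555 nm excitation and 632 nm emission. Mixture: 20 nM Texas Red SRC2 peptide, 0.6 uM human TRb LBD, 1 uM T3, 5% DMSO; compound exposure 5 h at ambient temperature.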
# TRb-SRC2 inh: qHTS for Inhibitors of the Interaction of Thyroid Hormone Receptor and Steroid Receptor Coregulator 2. Thyroid hormone receptor beta (Homo sapiens), P10828. TRbeta-SRC2 peptide binding, fluorescence polarization; receptor liganded with 1 µM T3. Potency, µM (top dose mostly 106 µM), for inactives: at the highest dose activity change, negative = inhibition, hits mostly inhibitors. 0.065% of 280,000 active;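 note: plate controls were bound peptide for no effect and peptide without receptor for full effect; nearly all actives have a fitted effect of over 50% in size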
#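 Human TRb ligand-binding domain (0.6 uM) is mixed with 20 nM Texas Red SRC2 peptide and 1 uM T3; after compound addition and 5 hr at ambient temperature, polarization is measured and normalized to unbound and bound controls.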
# BLM helicase inh: qHTS Assay for Inhibitors of Bloom's syndrome helicase (BLM); RecQ-like DNA helicase BLM (Homo sapiens), P54132; recombinant BLM DNA unwinding, fluorescence dequenching; Potency, µM (series often up to 56.1 µM), for inactives: top-dose activity change, negative = inhibition, most hits filed as inhibitors; 0.2% of 350,000 active;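 note: plate controls were vehicle for no effect and no enzyme for full effect; nearly all actives have a fitted effect of over 35% in size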
# APE1 inh-1: qHTS Assay for Inhibitors of the Human Apurinic/apyrimidinic Endonuclease 1 (APE1); DNA repair nuclease/redox regulator APEX1 (Homo sapiens), P27695; recombinant APE1, TAMRA/BHQ-2 abasic DNA cleavage fluorescence; Potency, µM (highest dose often 65.8 µM), inactives show at the highest dose activity change, negative = inhibition, most hits filed as inhibitors; 0.35% of 350,000 active; AID 2517, 2012;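 note: plate controls were vehicle for no effect and reference inhibitor for full effect; nearly all actives have a fitted effect of over 55% in size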
#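 Compound pre-exposure to 0.75 nM APE1, 15 min at ambient temperature. Reaction initiated with 50 nM TAMRA/BHQ-2 THF substrate, read immediately in kinetic mode, 525 nm excitation, 598 nm emission.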
# RGS12 GoLoco inh: qHTS Assay for Inhibitors of RGS12 GoLoco Motif Activity (Red Fluorophore); Guanine nucleotide-binding protein G(i) subunit alpha-1 (Homo sapiens), P63096; Gai1:RGS12 GoLoco peptide FP, rhodamine, 10 min; Potency, µM (titrated, usually from 61.6 µM), for inactives: top-dose activity, negative = inhibition, actives largely listed as inhibitors; 0.44% of 230,000 active; AID 880, 2007; active = well fitted inhibition curve with a large enough effect, not every such curve was filed as active; inactive = no such curve, though single readings can be large or run the other way; note: nearly all actives have a fitted effect of over 30% in size
# RECQ1 helicase: qHTS Assay for Inhibitors of RecQ-Like Dna Helicase 1 (RECQ1); ATP-dependent DNA helicase Q1 (Homo sapiens), P46063; RECQ1 DNA unwinding, red fluorescence kinetic read; Potency, µM (doses to about 57.3 µM), inactives show top-dose activity, negative = inhibition, most hits filed as inhibitors; 0.54% of 240,000 active;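 note: plate controls were vehicle for no effect and no enzyme for full effect; nearly all actives have a fitted effect of over 30% in size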
# Target sequence (P46063 whole entry, looked up): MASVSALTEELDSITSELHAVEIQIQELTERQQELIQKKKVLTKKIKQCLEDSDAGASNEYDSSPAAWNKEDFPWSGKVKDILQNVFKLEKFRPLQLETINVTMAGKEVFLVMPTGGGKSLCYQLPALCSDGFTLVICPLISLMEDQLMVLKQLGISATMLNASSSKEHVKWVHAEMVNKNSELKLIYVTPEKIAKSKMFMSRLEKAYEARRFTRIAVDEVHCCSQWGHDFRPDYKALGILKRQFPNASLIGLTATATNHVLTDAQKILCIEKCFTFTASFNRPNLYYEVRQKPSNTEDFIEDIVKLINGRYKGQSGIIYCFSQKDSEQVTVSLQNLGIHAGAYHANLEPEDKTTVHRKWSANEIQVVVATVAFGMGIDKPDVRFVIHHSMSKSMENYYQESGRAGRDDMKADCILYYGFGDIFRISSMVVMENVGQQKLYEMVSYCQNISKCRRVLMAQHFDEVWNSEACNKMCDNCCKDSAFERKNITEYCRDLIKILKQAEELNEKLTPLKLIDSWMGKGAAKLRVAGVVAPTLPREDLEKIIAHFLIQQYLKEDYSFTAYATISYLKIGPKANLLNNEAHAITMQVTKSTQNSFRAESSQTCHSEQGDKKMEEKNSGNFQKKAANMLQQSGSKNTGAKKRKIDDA
#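 50 nM RECQ1T1 preincubated 15 min with compound in Tris pH 8.0 buffer with MgCl2, DTT, Tween-20 and 2.5 ug/ml poly(dI-dC); started with 200 nM TAMRA/BHQ-2 forked duplex and 2 mM ATP. Unwinding read as fluorescence (525/598 nm), two reads 2 h apart.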
# DNA dye displace: Counterscreen for APE1 Inhibitors: Fluorescent Dye Displacement Assay. DNA fluorescent dye displacement counterscreen, fluorescence. Potency, µM (doses to about 28.5 µM), without a hit: at the highest dose activity change, negative = inhibition, usual class: inhibitors. shares compounds with APE1 inh-1. 7% of 480 active;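 note: loss of thiazole orange fluorescence as the dye is displaced from duplex DNA; 0% = ThO with dsDNA and no compound and -100% = ThO without dsDNA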
# EndoIV counter: Counterscreen for APE1 Inhibitors: qHTS Assay for Inhibitors of Endonuclease IV | E. coli Endo IV, fluorogenic AP-site DNA cleavage | shares compounds with APE1 inh-1 | 4% of 560 active | AID 2565, 2010 | Potency, µM (top dose mostly 27.1 µM), for inactives: at the top dose activity change, negative = inhibition, actives largely listed as inhibitors;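 note: plate controls were uninhibited enzyme wells for no effect and no enzyme buffer wells for full effect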
# APE1 inh-2: Confirmation qHTS Assay for Inhibitors of the Human Apurinic/apyrimidinic Endonuclease 1 (APE1); shares compounds with APE1 inh-1; purified APE1, fluorogenic abasic-site DNA cleavage; 44% of 750 active; Potency, µM (doses to about 57.1 µM), for the others: at the top dose activity change, negative = inhibition, most hits filed as inhibitors; AID 2572, 2010; note: nearly all actives have a fitted effect of over 30% in size
# APE1 FP: qHTS FP-Based Assay for Inhibitors of the Human Apurinic/apyrimidinic Endonuclease 1 (APE1) | shares compounds with APE1 inh-1 | APE1 binding to TAMRA-labelled double-stranded DNA, fluorescence polarization displacement | Potency, µM (titrated, usually from 28.5 µM), for inactives: at the top dose activity, negative = inhibition, hits mostly inhibitors | 7% of 480 active
# The depositor's hits bear a star; i = inactive; ? = inconclusive; . = not tested or not shown; [ ] = another dose, or the depositor's remark. Unless noted, calls come from the whole dose curve; as a rule, active = well fitted curve in the direction sought with a large enough effect; inconclusive = small, poorly fitted or top-dose-only effect, or another doubt; inactive = no such curve, though single readings can be large; an effect the other way counts as inactive or inconclusive. Unless noted, % is set by controls: 0 for no effect and ±100 for the full control effect; potency is the fitted concentration of half-maximal effect.
SMILES,TR SRC2 fluor cs,TRb-SRC2 inh,BLM helicase inh,APE1 inh-1,RGS12 GoLoco inh,RECQ1 helicase,DNA dye displace,EndoIV counter,APE1 inh-2,APE1 FP
O=c1c(-c2cc(O)c(O)c(O)c2)coc2cc(O)c(O)c(O)c12,-9%,14%,11µM*,0.32µM*,-14%,1.3µM*,.,7%[57.1 µM],0.4µM*,.
CN(C)c1nc(-c2ccc3c(c2)OCO3)nc2ccccc12,.,.,31%,25%,7%,-3%,.,.,.,.
Cc1ccc(N2C(=O)/C(=C\c3ccco3)SC2=S)cc1,-2%,11%,-25%,-4%,180%,-6%,.,.,.,.
COc1ccc(NS(=O)(=O)c2ccc(O)c(C(=O)OCC(=O)NC(C)C3CC4CCC3C4)c2)cc1 (stereo unspecified),-2%,0%,-12%,22µM*,8%,-14%,?,-6%,?,?
N/N=C1/CC(=O)NC(=O)N1,.,.,.,.,8%[14.2 µM],.,.,.,.,.
N#Cc1cc2nc(O)c(O)nc2cc1[N+](=O)[O-],-1%,5%,1%,?,0%,2%,.,-10%[57.1 µM],-82%,.
Cc1ncc(CO)c(/C=N/NC(=O)c2cc(O)c(O)c(O)c2)c1O,?,9%,5.6µM*,4µM*,11%,14µM*,-10%,156%,?,5%
COc1ccc(OC)c(NC(=O)c2c(C)oc3ncnc(N4CCOCC4)c23)c1,-1%,-5%,0%,.,.,.,.,.,.,.
COc1ccc(-c2cnnc(N/N=C/c3ccc(O)c(O)c3)n2)cc1,-7%,13%,-16%,20µM*,-6%,16µM*,?,29%,-12%[24.4 µM],15%
NS(=O)(=O)c1ccc(N=Nc2c(O)ccc3ccccc23)cc1,-4%,-13%,-14%,0%,11%,-20%,.,.,.,.
COC1OC(COC(=O)c2ccccc2)C(OC(=O)c2ccccc2)C1OC(=O)c1ccccc1 (stereo unspecified),.,.,-7%,-2%,.,.,.,.,.,.
CCC(O)OCCCOC (stereo unspecified),-1%[201 µM],-5%[201 µM],.,.,.,.,.,.,.,.
Cc1ccc(CSC2=Nc3ccccc3C3=NC(CCC(=O)NC4CCCCC4)C(=O)N23)cc1 (stereo unspecified),3%,6%,-1%,.,.,.,.,.,.,.
CC1(C)CC(=O)C=C(NCc2ccccc2)C1,0%,-1%,0%,?,-4%,i,-2%,1%,?,13%
Cc1ccc(C2(O)C(=O)c3ccccc3C2=O)c(O)c1C,-2%,1%,-3%,3%,-2%,?,.,.,?,.
CN1C(=O)S/C(=C/c2cccn2-c2cccc(C(=O)O)c2)C1=O,-2%,-3%,-1%,?,6%,1%,?,1%,?,?
COCCNc1ccnc(-c2ccccc2C(F)(F)F)n1,.,.,3%,3%,2%,i,.,.,.,.
O=C(COC(=O)CCNS(=O)(=O)c1cccc(C(F)(F)F)c1)NC(=O)NC1CCCCC1,-2%,5%,-6%,?,-5%,-11%,-10%,0%,?,3%
COc1ccc(C(=O)c2ccc(CC#N)s2)cc1,7%,6%,-5%,1%,12%,-1%,.,.,-25%,.
COc1c(O)cc2c(c1O)C(=O)CC(c1ccccc1)O2 (stereo unspecified),-2%,-7%,-3%,25µM*,3%,-10%,-3%,2%,-11%[24.4 µM],0%
COc1cccc2c1C(=O)C=C(C)C2=O,-6%,7%,-13%,-2%,6%,7%,.,.,.,.
Cc1ccc(CNC(=O)CCNC(=O)c2ccco2)cc1,2%,4%,0%,?,0%,6%,-2%,0%,?,-7%
CCCN1C(=O)C2(c3ccccc31)c1c(oc3ccccc3c1=O)C(=O)N2CCCOC(C)C (stereo unspecified),-40%,-9%,-4%,.,.,.,.,.,.,.
COc1ccc(OC)c(-c2csc(N(Cc3ccco3)C(=O)c3ccco3)n2)c1,-1%,-2%,-16%,?,4%,-7%,-11%,?,?,-3%
Cc1ccc([N+](=O)[O-])cc1-c1ccc(/C=C(\C#N)c2[nH]nc(N)c2C#N)o1,-7%,4%,?,?,4%,32µM*,7.1µM*,-3%,7.1µM*,16%
COc1ccc(OCC(=O)OCCN2C(=O)c3ccccc3C2=O)cc1,-5%,-2%,-21%,?,2%,-10%,-9%,4%,?,8%
CCOC(=O)c1[nH]c(C)c(CCC(=O)Nc2ccc(C)cc2Cl)c1C,0%,-11%,-4%,.,.,.,.,.,.,.
O=c1[nH][nH]c(=S)c(=O)[nH]1,.,.,.,.,1%[14.2 µM],.,.,.,.,.
O=C(O)CCCCn1c(SCc2cc(=O)n3cc(Cl)ccc3n2)nc2ccsc2c1=O,-2%,0%,2%,-2%,8%,0%,.,.,.,.
